From PubChem BioAssay
H9c2 protect: protects H9c2 cardiomyocytes from peroxide injury; H2O2 injury protection, ATPLite, 2 h; 0.63% of 360,000 active; protection from H2O2 cell death, % at 20 µM;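 active = compounds giving at least 50% protection of heart cells from peroxide-induced death in the single-dose screen, raw or plate-pattern-corrected value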;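 note: 0% = DMSO wells with peroxide and 100% = DMSO wells without peroxide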
ATG4B inhibitor: inhibitors of human ATG4B cysteine protease. inhibition, % at 8.33 µM. Q9Y4P1. 0.51% of 340,000 active. ATG4B cleavage of LC3-PLA2, NBD-HPC fluorescence, 1 h; in the data active = inhibition above about 40%
PP1 counter: PP1-alpha (human) inhibition in PP5 counter-screen | P62136 | purified PP1alpha, OMFP fluorescence | inhibition, % at 6.7 µM | 0.9% of 320,000 active;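 active = inhibition above the mean inhibition of all tested compounds plus 3 SD, computed separately for each screening campaign, cut at about 15% in these data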
Target sequence (P62136 whole entry, looked up): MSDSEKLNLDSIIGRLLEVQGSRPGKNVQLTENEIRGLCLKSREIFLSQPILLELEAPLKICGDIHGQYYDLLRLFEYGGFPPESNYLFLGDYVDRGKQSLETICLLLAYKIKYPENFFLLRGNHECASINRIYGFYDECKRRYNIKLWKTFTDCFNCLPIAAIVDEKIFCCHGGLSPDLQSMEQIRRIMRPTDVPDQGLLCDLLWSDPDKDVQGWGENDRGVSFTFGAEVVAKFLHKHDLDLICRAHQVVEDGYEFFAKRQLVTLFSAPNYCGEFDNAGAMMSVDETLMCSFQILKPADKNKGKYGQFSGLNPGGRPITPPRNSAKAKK
PP5 primary: PP5 (human) phosphatase inhibition; P53041; AID 1987; inhibition, % at 6.7 µM; 0.18% of 320,000 active; purified PP5c, OMFP substrate fluorescence;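 active = inhibition above the campaign's mean inhibition across all tested compounds plus 3 SD, cut at about 9.5% in these data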;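 note: 0% = DMSO only and 100% = 100 µM cantharidin control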
PP5 inh confirm: confirmation of human PP5 phosphatase inhibitors; shares compounds with PP5 primary; Purified PP5, fluorogenic phosphatase substrate, fluorescence; inhibition, % at 6.7 µM; 22% of 460 active; AID 2331; in the data active = inhibition above about 9.5%
PP1 counter 3x: counter-screen for PP5 inhibitors: human PP1 phosphatase inhibition. shares compounds with PP5 primary. PP1 enzyme, fluorescent phosphatase substrate. inhibition, % at 6.7 µM. 4% of 460 active. AID 2355; in the data active = inhibition above about 16%
Numbers without * were called inactive; / = not tested or not shown. Shown are actives, neighbours in structure and some others; about 1.9% of the full set was active somewhere.

SMILES	H9c2 protect	ATG4B inhibitor	PP1 counter	PP5 primary	PP5 inh confirm	PP1 counter 3x
CCCCn1c(SCC(=O)c2ccc(O)c(O)c2)nc2ccsc2c1=O	92*	8	2	-1	/	/
O=C(CSc1nc2ccccc2c(=O)[nH]1)N1CCN(c2ccccc2)CC1	42	9	0	1	/	/
CCC(CC)C(=O)Nc1cccc(C(=O)Nc2ccc(OC)cc2[N+](=O)[O-])c1	-2	-7	-4	10*	-4	-4
C=C(C(=O)Nc1ccccc1)c1ccc(C)cc1	-8	6	-1	-6	/	/
Fc1ccccc1OCCCCN1CCCCC1	4	1	0	13*	-3	-5
C=CCNS(=O)(=O)c1cc2c3c(c1)CCN3C(=O)CC2	1	-5	-4	1	/	/
CNC(=O)c1ccsc1NC(=O)c1ccc(S(=O)(=O)N2CCCc3ccccc32)cc1	-19	-10	6	3	/	/
COc1ccc(-c2c[n+](CC(=O)c3ccccc3)c3n2CCCCC3)cc1	-11	-4	-2	1	/	/
O=[N+]([O-])c1ccccc1C1Nc2cccc3cccc(c23)N1	-9	6	6	6	/	/
O=C(NCCCN1CCOCC1)c1ccc2c(c1)N(Cc1ccc(Cl)cc1)C(=O)c1ccccc1S2=O (centres undefined)	21	-4	-3	-1	/	/
CC1(OC(=O)C2CCCC2)C(=O)C=C2C=C(c3ccsc3)N(CCCCO)C=C2C1=O (centres undefined)	3	-4	0	10*	44*	18*
CC(=O)c1cccc(-c2ccc3c(=O)[nH]c(Nc4ccccc4)cc3c2)c1	10	18	13	9.7*	29*	21*
CCOc1ccccc1C=NNC(=O)C(=O)NN=Cc1ccccc1OCC	14	6	/	/	/	/
CCC(CC)C(=O)Nc1cccc(C(=O)Nc2ccc(S(=O)(=O)Nc3ccc(C)cc3)cc2)c1	-7	-3	8	10*	4	2
CCOc1cc(CNc2ncc(-c3ccc(OC)cc3)n2C)ccc1O	12	-9	0	10*	1	-3
CC1(C(=O)Nc2ccc3c(c2)OCCO3)CC1(Cl)Cl (centres undefined)	0	1	-3	19*	-5	-4
Cc1nc2scc(C)n2c(=O)c1S(=O)(=O)NCc1ccc(F)cc1	3	-6	1	1	/	/
COc1ccc(C(CNC(=O)c2cccc(Br)c2)N2CCCC2)cc1 (centres undefined)	4	7	-2	10*	-3	-5
Cc1ccccc1CSc1nnc(-c2ccccn2)n1C	-3	-4	1	23*	-3	-1
COc1ccc(N(C(=O)c2snc(C(N)=O)c2N)C(C(=O)NCc2ccccc2)c2ccc(O)cc2)cc1 (centres undefined)	4	3	/	/	/	/
CC(C)Nc1nc(NC(C)C)nc(C(N)=O)n1	-3	1	0	11*	-7	-6
O=C(Oc1ccc(C(=S)N2CCOCC2)cc1)c1cccc(Cl)c1	-4	6	-4	1	/	/
CC1CC(C)CN(C(=O)CNC(=O)c2ccc3ccccc3c2)C1 (centres undefined)	1	-3	-2	0	/	/
CCOC(=O)C1=C(C)OC2(O)c3ccccc3C(=O)C12O (centres undefined)	3	-5	2	12*	41*	13
CC1(C)CC(=O)N(c2ccc(Cl)c(Cl)c2)C(=O)C1	2	8	0	0	/	/
SMILES	H9c2 protect	ATG4B inhibitor	PP1 counter	PP5 primary	PP5 inh confirm	PP1 counter 3x
Cc1cc(Cl)ccc1OCC(=O)Nc1nc(-c2cccnc2)cs1	-1	-2	2	-1	/	/
CC(=O)n1cc([C@@H]2C=C(C(=O)N3CCN(C)CC3)O[C@H](OCc3ccc(CO)cc3)C2)c2ccccc21	5	3	1	1	/	/
Cc1cc(=O)oc2cc(Oc3ccc(C(N)=O)cc3[N+](=O)[O-])ccc12	15	26	0	0	/	/
CCOC(=O)c1c(-c2cccc3ccccc23)csc1NC(=O)C1C2CCC(O2)C1C(=O)O (centres undefined)	4	6	6	11*	0	2
COc1ccc(N2C(=O)CC(NNc3nc4ccccc4s3)C2=O)cc1 (centres undefined)	1	-4	-2	12*	0	0
COc1ccccc1CN(C)C(=O)c1ccc(S(=O)(=O)NCc2ccco2)cc1	-5	2	-1	-3	/	/
Cc1cc(C(=O)N/N=C/c2c(C)nn(-c3ccccc3)c2C)n[nH]1	18	-9	-3	0	/	/
